Screening results (PubChem BioAssay)
CtBP-E1A blk: qHTS Assay for Inhibitors of the CtBP/E1A Interaction | AlphaScreen GST-E1A/His-CtBP binding, 1536-well; active compounds read low | actives 0.49% (n = 340,000) | activity change, % (test concentration not listed) | CtBP / adenovirus E1A interaction (AlphaScreen); in the data active = activity change below about -65%; inconclusive = mostly about -30% to -63%
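Homogeneous bead-based format: GST-tagged E1A captured on glutathione donor beads, His-tagged CtBP on nickel acceptor beads; compounds precede bead addition by 2 h at 37 °C.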
Six1-Eya2 blk: qHTS Assay for Inhibitors of the Six1/Eya2 Interaction. Homeobox protein SIX1 (Homo sapiens) + Protein phosphatase EYA2 (Homo sapiens), …. AlphaScreen GST-Six1/His-Eya2 binding, biochemical; active compounds read low. activity change, % (test concentration not listed). actives 0.56% (n = 360,000). AID 651725, 2012; in the data active = activity change below about -65%; inconclusive = mostly about -30% to -63%
Target sequence (O00167 whole entry, looked up): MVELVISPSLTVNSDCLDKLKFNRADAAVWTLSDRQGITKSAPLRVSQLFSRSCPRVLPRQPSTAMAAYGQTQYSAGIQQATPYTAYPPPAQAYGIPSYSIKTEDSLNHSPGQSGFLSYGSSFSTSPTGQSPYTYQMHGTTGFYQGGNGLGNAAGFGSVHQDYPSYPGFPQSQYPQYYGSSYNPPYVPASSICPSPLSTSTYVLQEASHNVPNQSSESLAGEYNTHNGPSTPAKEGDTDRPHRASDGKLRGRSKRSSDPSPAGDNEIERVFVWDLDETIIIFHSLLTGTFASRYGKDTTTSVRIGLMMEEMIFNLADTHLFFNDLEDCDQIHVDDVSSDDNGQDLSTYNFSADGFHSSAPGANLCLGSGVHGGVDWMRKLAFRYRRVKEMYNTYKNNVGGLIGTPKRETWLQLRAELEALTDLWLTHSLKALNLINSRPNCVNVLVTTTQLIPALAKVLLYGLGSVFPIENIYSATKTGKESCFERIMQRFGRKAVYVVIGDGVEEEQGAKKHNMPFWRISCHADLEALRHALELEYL
Target sequence (Q15475 whole entry, looked up): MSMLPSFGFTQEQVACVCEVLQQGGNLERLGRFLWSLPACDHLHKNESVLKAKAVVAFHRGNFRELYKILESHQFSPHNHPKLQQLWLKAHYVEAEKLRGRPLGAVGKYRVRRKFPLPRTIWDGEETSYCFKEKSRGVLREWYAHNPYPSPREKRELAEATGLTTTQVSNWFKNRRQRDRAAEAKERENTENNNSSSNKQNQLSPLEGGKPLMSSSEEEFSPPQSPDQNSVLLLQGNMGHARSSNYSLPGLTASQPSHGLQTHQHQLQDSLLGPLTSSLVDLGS
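GST-Six1 + His-Eya2 (5X stock: 250/500 nM); Tris pH 8.0, 300 mM NaCl, 0.05% BSA, 0.02% Tween 20; GSH donor/Ni acceptor beads; 1 h 37 °C dark; AlphaScreen readout.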
Gal4-VP16 FLuc: VP16 counterscreen qHTS for inhibitors of ROR gamma transcriptional activity. Drosophila S2 Gal4-VP16 UAS-luciferase, luminescence, 20 h. Potency, µM (highest dose often 53.6 µM), most hits filed as inhibitors. actives 3.5% (n = 310,000);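 also: Gal4-VP16 expression switched on by copper sulfate through the metallothionein promoter; nearly all actives have a fitted effect of over 50% in size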
p53 reactivator: qHTS assay for re-activators of p53 using a Luc reporter; H1299 p53-A138V BP100-luciferase reporter, luminescence, 24 h; Potency, µM (titrated, usually from 92.2 µM), usual class: activators; actives 0.063% (n = 320,000); AID 504706, 2011; also: nearly all actives have a fitted effect of over 45% in size
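H1299 (p53-null), stable ts p53-A138V + BP100-Luc; 1000 cells/well, Opti-MEM/10% FBS; cpd 4 pt, 1:5; 24 h, 37 deg C, 5% CO2; detection reagent 10 min RT; luminescence.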
RORgamma inh: qHTS for inhibitors of ROR gamma transcriptional activity. Drosophila S2 Gal4-RORgamma UAS-luciferase reporter, 20 h. Potency, µM (titrated, usually from 53.6 µM), actives largely listed as inhibitors. actives 5.4% (n = 310,000). AID 2551, 2010; also: nearly all actives have a fitted effect of over 60% in size
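Stable Schneider cell line, Gal4 DNA-binding domain fused to ROR gamma, UAS-luciferase. Cmpd 1 hr RT → CuSO4 700 uM final → 20 hr RT → luciferase reagent 10 min → luminescence.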
Large screens that a line does not name were inactive. An excerpt weighted towards active compounds, which were near 5.4% of everything screened. Unless noted, calls follow the shape of the dose curve; as a rule, active = well fitted curve in the direction sought with a large enough effect; inconclusive = small, poorly fitted or top-dose-only effect, or another doubt; inactive = no such curve, though single readings can be large; an effect the other way counts as inactive or inconclusive.

O=C(ONC1=NCCCCC1)c1cccc([N+](=O)[O-])c1	RORgamma inh 7.1µM
COC(=O)C1CC1[C@H](NC(=O)c1cccnc1)c1ccccc1 (some centres not stated)	none (no result: CtBP-E1A blk, Six1-Eya2 blk, p53 reactivator)
O=C(NCCCN1CCOCC1)C(=O)N/N=C/c1ccccc1Cl	none (no result: CtBP-E1A blk)
O=C(CC1S/C(=N/N=C/C=C/c2ccccc2)NC1=O)Nc1ccc(Cl)c(Cl)c1 (configuration not stated)	Gal4-VP16 FLuc 7.9µM, RORgamma inh 5.6µM
COc1ccc(S(=O)(=O)N2CCCC2CNC(=O)C(=O)NCc2cccs2)cc1 (configuration not stated)	none (no result: Gal4-VP16 FLuc, RORgamma inh)
O=C(Cc1ccccc1)NCc1ccncc1	Gal4-VP16 FLuc inconclusive, RORgamma inh 6.3µM
CCOc1ccc(NC(=S)N2CCC(NC(=O)c3ccccc3C)CC2)cc1	none
O=C(Nc1cccc(Br)c1)c1cc2ccccc2o1	p53 reactivator inconclusive
CCOC(=O)Cn1c(=O)oc2cc(S(=O)(=O)NCCCc3ccccc3)ccc21	Gal4-VP16 FLuc 13µM, RORgamma inh inconclusive
Cc1cccc(NC(=S)NC2CC3CCCC(C2)N3Cc2cccs2)c1 (configuration not stated)	Gal4-VP16 FLuc inconclusive, RORgamma inh 5µM
CC(=O)Nc1ccccc1OCC(=O)NCC(F)(F)F	none (no result: CtBP-E1A blk)
Cc1cccc(C(=O)NC(=S)N2CCN(C)CC2)c1	Gal4-VP16 FLuc 8.9µM, RORgamma inh 1.3µM
C=CCNC(=S)NNc1nc2c(c(=O)[nH]1)C1(CCCCC1)Cc1ccccc1-2	Gal4-VP16 FLuc 1.8µM, RORgamma inh 1µM
Cc1cc(N)ncc1[N+](=O)[O-]	none (no result: Gal4-VP16 FLuc, p53 reactivator, RORgamma inh)
Nc1ccc(Cc2nc3c(ccc4ccccc43)[nH]2)cc1	RORgamma inh inconclusive
O=C(NC(=S)Nc1ccccn1)c1cccc([N+](=O)[O-])c1	CtBP-E1A blk -74, Six1-Eya2 blk inconclusive, Gal4-VP16 FLuc inconclusive, p53 reactivator inconclusive, RORgamma inh 3.5µM
O=c1[nH]c(=S)[nH]c2sc3c(c12)CCCCCC3	Gal4-VP16 FLuc inconclusive, RORgamma inh 14µM (no result: p53 reactivator)
COCCN1C(=O)/C(=C/c2cc3c(cc2Br)OCO3)NC1=S	Gal4-VP16 FLuc inconclusive, RORgamma inh 11µM (no result: CtBP-E1A blk)
C/C(=C\C(=O)c1ccc(Br)cc1)Nc1ccc(Cl)cc1	Gal4-VP16 FLuc 11µM, RORgamma inh 7.1µM
CCCCN=C1NC(=O)C(CC(=O)Nc2ccc(Cl)cc2)S1 (configuration not stated)	none
O=C(c1ccccc1NS(=O)(=O)c1ccc(F)cc1F)N1CCCCC1	none (no result: Gal4-VP16 FLuc, RORgamma inh)
Cc1ccc(/C=N/N=C2/NC(=O)C(CC(=O)Nc3ccccc3)S2)o1 (configuration not stated)	RORgamma inh 11µM
C/C(=N/NC(=O)c1cccc(C)c1)c1c(O)cc(C)oc1=O	Gal4-VP16 FLuc 3.5µM, RORgamma inh inconclusive
COc1cc(/C=C/[N+](=O)[O-])ccc1OC(=O)c1cc2ccccc2oc1=O	Gal4-VP16 FLuc 7.1µM, RORgamma inh 16µM
c1ccc(-c2nc3c(ccc4ccccc43)[nH]2)nc1	Gal4-VP16 FLuc 1µM, p53 reactivator inconclusive, RORgamma inh 0.35µM
CCOc1cc(NC(=S)NCCc2ccccc2)c(OCC)cc1NC(C)=O	RORgamma inh 11.2µM
CC1=NN(C(=S)Nc2ccccc2)C(c2ccccc2)C1 (configuration not stated)	Gal4-VP16 FLuc inconclusive, RORgamma inh 13µM
COc1cc(CNS(=O)(=O)c2ccc3c(c2)CC(C)N3C(=O)C2CCC2)cc(OC)c1OC (configuration not stated)	Gal4-VP16 FLuc 6.3µM
Cc1ccccc1C(=O)NC(=S)Nc1ccccc1N1CCCC1	Six1-Eya2 blk inconclusive, RORgamma inh 7.1µM
CC(C)N(Cc1ccccc1)C(=O)COC(=O)/C=C/c1cnc2ccccc2n1	CtBP-E1A blk -87
O=C(NCc1ccncc1)[C@@H]1CCCN1C(=O)[C@H]1CCCN1C(=O)c1c(F)cccc1F	none (no result: Gal4-VP16 FLuc, p53 reactivator, RORgamma inh)
CC(C)(N)C(=O)N[C@@H](Cc1cnc[nH]1)C(=O)N[C@H](Cc1ccc2ccccc2c1)C(=O)N[C@H](Cc1ccccc1)C(=O)N[C@@H](CCCCN)C(N)=O	none (no result: CtBP-E1A blk, Six1-Eya2 blk, p53 reactivator)
O=C(Cc1ccccc1)N/N=C/c1cc(Br)cc(Br)c1O	Six1-Eya2 blk inconclusive, Gal4-VP16 FLuc 1.6µM, p53 reactivator inconclusive, RORgamma inh 0.79µM
CCCCNC(=O)NS(=O)(=O)c1ccc(NC(=O)CCC(=O)c2cccs2)cc1	none
CN(Cc1c(C(=O)N/N=C/c2cccc(Cl)c2)nnn1-c1nonc1N)c1ccccc1	none
Fc1ccccc1CNC(=S)Nc1cccc(C(F)(F)F)c1	Gal4-VP16 FLuc 7.1µM, RORgamma inh 7.1µM
Cc1occc1C(=O)NNC(=O)c1ccccc1C(=O)O	RORgamma inh inconclusive
Cc1c(NC(=S)N/N=C/c2ccc(N(C)C)cc2)c(=O)n(-c2ccccc2)n1C	Gal4-VP16 FLuc inconclusive, RORgamma inh 18µM
O=C(Nc1nc2ccccc2[nH]1)c1ccc(Cl)cc1	Gal4-VP16 FLuc 2.8µM, RORgamma inh 13µM
O=C(COC(=O)CNS(=O)(=O)c1cccc(Br)c1)NC(=O)Nc1ccc2c(c1)OCCO2	p53 reactivator inconclusive
Cc1ccc(-c2cc(C(=O)Nc3cc(C)ccc3C)[nH]n2)c(O)c1	none
Nc1nonc1-n1nnc(C(=O)N/N=C/c2ccc(OCc3ccccc3)cc2)c1COc1ccc(F)cc1	none
CC1(C(=O)NCCCN2CCOCC2)Oc2cccnc2NC1=O (configuration not stated)	none
CCc1ccc(-c2nc(CSCC(=O)N3CCN(c4ncccn4)CC3)c(C)o2)cc1	Gal4-VP16 FLuc 16µM, RORgamma inh 16µM
Cc1nn(C)cc1/C=N/NC(=O)C1(O)c2ccccc2-c2ccccc21	Gal4-VP16 FLuc 3.5µM
C=C(C)Cn1c2ccc(NC(=O)NCCc3ccccc3)cc2c(=O)n1C	none (no result: Gal4-VP16 FLuc, p53 reactivator, RORgamma inh)
Cc1cc(C)cc(NS(=O)(=O)c2ccc(NC(=S)NC(=O)c3ccc(Br)o3)cc2)c1	Gal4-VP16 FLuc 7.9µM, RORgamma inh 3.5µM
COc1cc(CNCc2ccccn2)ccc1OCc1c(Cl)cccc1Cl	CtBP-E1A blk inconclusive, Six1-Eya2 blk inconclusive, Gal4-VP16 FLuc 20µM, RORgamma inh 14µM
COc1ccc(-c2coc3cc4oc(=O)c(CC(=O)O)c(C)c4cc23)cc1	none
O=C(c1ccc(Cl)c(S(=O)(=O)N2CCOCC2)c1)N1CCCCCC1	none
O=C(CCCOc1ccc(Cl)cc1Cl)NCC1CCCO1 (configuration not stated)	none
COc1ccc(/C=N/NC(=O)CCn2cnc3ccccc32)cc1	Gal4-VP16 FLuc inconclusive, RORgamma inh 13µM
CS(=O)(=O)c1ccc(C(=O)OCC(=O)NC23CC4CC(CC(C4)C2)C3)cc1[N+](=O)[O-]	Gal4-VP16 FLuc inconclusive, RORgamma inh 11µM
CCOc1ccc(NC(=O)CSc2nc(C)cc(C)n2)cc1	none
Cc1nn2c(nc1=O)NNC2(C)C(C)(C)C (configuration not stated)	RORgamma inh 11µM
